Lassa entry inh = blocks Lassa virus binding to or entry into cells; Lassa virus pseudotype entry inhibition, cell reporter; Potency, µM (doses to about 37.9 µM), without a hit: at the highest dose activity change, negative = inhibition, hits mostly inhibitors; 1.2% of 300,000 active; AID 540256; calls by dose curve; tested in HEK293 cells; note: potency is the fitted concentration of half-maximal effect; nearly all actives have a fitted effect of over 50% in size
VACV Venus inh = inhibitors of vaccinia virus (Venus reporter); Vaccinia virus Venus reporter expression, fluorescence; Potency, µM (series often up to 36.5 µM), for inactives: at the top dose activity change, negative = inhibition, actives largely listed as inhibitors; 0.46% of 330,000 active; AID 720580; calls by dose curve; tested in A549 cells; note: potency is the fitted concentration of half-maximal effect; nearly all actives have a fitted effect of over 30% in size
Vaccinia mCherry = inhibitors of vaccinia virus infection (mCherry reporter signal). 0.63% of 310,000 active. Potency, µM (series often up to 36.5 µM), for inactives: top-dose activity change, negative = inhibition, most hits filed as inhibitors. Vaccinia virus mCherry reporter infection, fluorescence. AID 720579; calls by dose curve; tested in A549 cells; note: potency is the fitted concentration of half-maximal effect; nearly all actives have a fitted effect of over 35% in size
Marburg entry inh = inhibitors of Marburg virus binding or cell entry. Marburg virus pseudotyped entry inhibition, cell reporter. AID 540276. Potency, µM (titrated, usually from 37.8 µM), for the others: top-dose activity change, negative = inhibition, most hits filed as inhibitors. 1.8% of 300,000 active; calls by dose curve; tested in HEK293 cells; note: potency is the fitted concentration of half-maximal effect
HCV inhibitor = inhibitors of hepatitis C virus infection. Potency, µM (highest dose often 41.8 µM), for the others: at the highest dose activity change, negative = inhibition, most hits filed as inhibitors. Huh7.5.1 HCVcc-Cre infection, luciferase reporter, 44 h. AID 651820. 3.4% of 340,000 active; active = well fitted inhibition curve with a large enough effect; inconclusive = small, poorly fitted or top-dose-only effect, or another doubt; inactive = no such curve, though single readings can be large or run the other way; note: potency is the fitted concentration of half-maximal effect
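1,000 cells/well; 4 h culture; + compound; + HCVcc-Cre (~0.5 moi); 44 h; luciferase substrate, RT 15 min; read 15 sec.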
HCMV antiviral = human cytomegalovirus inhibition; HFF cells, HCMV-luciferase reporter, 72 h; stronger effect = lower value; activity change, negative = inhibition, % at 57.5 µM; 4.5% of 410,000 active; AID 1259415; in the data active = activity change below about -60%; inconclusive = no clear call, values can overlap the other calls; inactive = above about -39%
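Luciferase read-out from HCMV-luciferase-infected HFFs (MOI 1 PFU/cell) 72 h post infection at 37C; compounds added after 16 h cell attachment; activity normalized between buffer-only basal and Salinomycin (10uM) inhibitor controls.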
Starred values were filed as active, the others as inactive; i = inactive; ? = inconclusive; · = no result given; [ ] = another dose, or the depositor's remark. Most compounds without a hit are left out; they make up all but 7.8% or so of the library. % is set by controls: 0 for no effect and ±100 for the full control effect.

SMILES | Lassa entry inh | VACV Venus inh | Vaccinia mCherry | Marburg entry inh | HCV inhibitor | HCMV antiviral
COc1ccc(CCNC(=O)c2cnc3sc(N4CCCC4)nn3c2=O)cc1OC | -21%[46.1 µM] | -16% | -15% | · | · | -1
CN1C/C(=C/c2ccsc2)C(=O)/C(=C/c2ccsc2)C1 | ? | ? | ? | 5µM* | ? | -86*
COc1ccc2[nH]c(-c3ccccc3)cc2c1 | -27% | -10% | -17% | 8.9µM* | -28% | -36
COc1ccc(S(=O)(=O)Nc2ccc(S(=O)(=O)N3CCCCC3)cc2)cc1C | -12% | · | · | 13% | 35µM* | 5
Cc1ccc(C[n+]2cc(-c3ccc(Cl)cc3)n3c2CCC3)cc1 | ? | -15% | i | ? | -25% | -61*
COc1ccccc1-c1ccnc(-n2ncc(C(=O)NCC3(N4CCOCC4)CCCC3)c2C)n1 | · | -10% | -14% | · | · | ·
CCCOC(=O)c1ccc(Cn2nnc3sc4c(c3c2=O)CCC(C)C4)cc1 (stereo not drawn) | 4%[46.1 µM] | 12% | -1% | 10%[46.1 µM] | · | 23
O=C(CCl)Nc1ccc(S(=O)(=O)NC2=NCCCCC2)cc1 | ? | ? | 14µM* | ? | ? | -37
O=C(O)c1cnn2c(C(F)(F)F)cc(-c3ccco3)nc12 | -5% | · | · | ? | 5% | 0
Nc1cc[n+](CC(=O)c2ccc3c(c2)OCCO3)cc1 | ? | · | · | -11% | ? | -82*
O=c1c2ccccc2nc2n1C(CSc1ccccc1)CS2 (stereo not drawn) | 8%[46.1 µM] | 2% | -15% | 23%[46.1 µM] | 17% | -31
CCCCCCOC(=O)C(C#N)c1nc2ccccc2nc1N1CCN(CC)CC1 (stereo not drawn) | ? | -13% | i | 4.6µM* | -17% | -24
CCC(=O)Nc1ccc(CC)cc1-c1nc2ccccc2n(CC(=O)c2ccc(OC)cc2)c1=O | 11%[46.1 µM] | -12% | -17% | 22%[46.1 µM] | · | -7
Cc1ccc(N=c2oc3cc(O)ccc3cc2C(N)=O)cc1 | ? | ? | ? | ? | 11µM* | -80*
Oc1ccccc1CNCCCNCc1ccccc1O | ? | · | · | ? | 2.8µM* | 44
O=C(CSc1ccc2nnc(CCNS(=O)(=O)c3ccccc3)n2n1)Nc1ccccc1C(F)(F)F | 2%[46.1 µM] | -8% | -11% | · | · | -7
CCn1cc(C2=NCC(C)O2)c2ccccc21 (stereo not drawn) | -12% | · | · | 22% | 14µM* | 44
CCCc1cc(=O)n2nc(N3CCC(C(=O)N4CCN(c5ccc(OC)cc5)CC4)CC3)sc2n1 | · | · | · | · | ? | -87*
Cc1cc(N)n2nc(C)c(-c3ccccc3)c2n1 | ? | · | · | 25% | ? | 33
CCOc1cc(/C=N/NC(=O)c2ccccc2OCc2ccc(F)cc2)ccc1O | · | · | · | · | ? | -82*
O=C(Cn1cc(S(=O)(=O)c2ccccc2)c(=O)c2cc3c(cc21)OCO3)Nc1ccc(Cl)cc1 | -21%[46.1 µM] | -6% | -5% | -22%[46.1 µM] | · | -12
Cc1cccc(-c2cnc(C)nc2C2CCCN(C(=O)c3cccc(Cn4cccn4)c3)C2)c1 (stereo not drawn) | · | 1% | -8% | · | · | ·
O=C1N(Cc2cccc(Cl)c2)C[C@@H]2C[C@@H](c3cccn3-c3nccs3)N3CCC[C@@]123 | ? | 11% | ? | 11µM* | ? | -20
CC(C)(C)C1CCC(=O)N(CCSc2ccccc2)CC1 (stereo not drawn) | · | -15% | -19% | · | 3.5µM* | -16
COc1ccccc1Cc1nc2ccccc2nc1SCC(=O)NCc1ccc(C)cc1 | 11%[46.1 µM] | -6% | 2% | · | · | 17
SMILES | Lassa entry inh | VACV Venus inh | Vaccinia mCherry | Marburg entry inh | HCV inhibitor | HCMV antiviral
N=c1c2c(-c3ccccc3)c(-c3ccccc3)n(Cc3ccco3)c2ncn1Cc1ccco1 | ? | 11µM* | · | ? | 16µM* | -13
Cc1ccc(Oc2ccc(C(=O)NCc3ccncc3)cc2)cc1 | 8.9µM* | -7% | -28% | ? | 3.2µM* | -83*
CCOc1ccc(Cc2onc3c2C(=O)CCC3)cc1OCC | 15% | -7% | 1% | -4%[46.1 µM] | ? | -89*
CN1CCN(c2cc(-c3cc(O)c4ncccc4c3)ccn2)CC1 | · | · | · | · | · | -89*
CCOc1ccccc1CNC(=O)c1cc2c(=O)n(Cc3ccco3)ccc2nc1C | -11%[46.1 µM] | -16% | -14% | · | · | -14
O=C(NCCN1Cc2ccccc2OC(c2ccsc2)C1)c1ccc2[nH]ccc2c1 (stereo not drawn) | · | 1% | -15% | · | · | ·
Brc1ccc(CSc2nccn2-c2ccccc2)cc1 | -23% | ? | · | ? | -3% | -73*
C/C(=N/NS(=O)(=O)c1ccc(CC(C)C)cc1)c1ccncc1 | · | · | · | · | ? | -66*
CC1=C(C(=O)N(C(C)C)C(C)C)CC(CC(=O)NC2CCCCC2)C(=O)N1Cc1ccc(C(C)(C)C)cc1 (stereo not drawn) | · | -20% | 3% | · | · | -88*
O=C(NCc1ccccc1)c1cc2nc(C3CC3)cc(C(F)(F)F)n2n1 | -15% | · | · | ? | -26% | 8
CCCCCOc1ccccc1CN1C(=O)C(=O)c2cc(C)ccc21 | -19%[46.1 µM] | -11% | i | -26%[46.1 µM] | · | -93*
COc1ccc(CN2Cc3ccccc3OC(c3ccccc3OC)C2)c(O)c1 (stereo not drawn) | · | -11% | -21% | · | · | ·
O=C(O)Cc1c(C(=O)O)nnn1-c1ccc(Cl)cc1Cl | · | · | · | · | 8% | -66*
Cc1sc2ncn(CC(=O)Nc3ccc(C(C)C)cc3)c(=O)c2c1S(=O)(=O)N1CCN(c2ncccn2)CC1 | 7%[46.1 µM] | -1% | 11% | -2%[46.1 µM] | · | 26
Cc1nn(CCCC(=O)Nc2ccccc2C(F)(F)F)c(=O)c2c1sc1ccccc12 | 5%[46.1 µM] | -10% | -15% | ? | · | -7
C[C@H](NC(=O)c1ccccc1)C(=O)N1CCN(Cc2ccc3c(c2)OCO3)CC1 | · | · | · | · | 6% | 8
Cc1ccccc1-c1noc(-c2nnn(-c3ccccc3C)c2N)n1 | ? | -1%[7.34 µM] | -2%[7.34 µM] | · | · | 6
O=c1c2ccccc2nc(/C=C/c2ccccc2)n1-c1ccccc1O | ? | -12% | -9% | ? | -28% | -95*
O=C1CN(C(=O)c2ccc(Cl)c(S(=O)(=O)N3CCc4ccccc43)c2)c2ccccc2N1 | ? | -13% | ? | 3.5µM* | -24% | ?
COc1cc(C(=O)Nc2ccc(OCc3cc(=O)n4cccc(C)c4n3)cc2)cc(OC)c1OC | -20%[46.1 µM] | ? | 8.9µM* | · | · | -11
COCCN(C(=O)CSc1nnc(C)n1Cc1ccccc1)c1c(N)n(Cc2ccccc2)c(=O)[nH]c1=O | 1% | -2% | -9% | ? | 4% | ·
C=C(C[C@@]1(C(=O)OC)C=C[C@@H](C)[C@H](c2ccccc2Br)N1C(=O)C(F)(F)F)c1ccccc1 | · | · | · | -14%[14.2 µM] | · | ·
FC(F)(F)c1cccc(/C=N/NC(=S)NC2CCCCC2)c1 | ? | -13% | -20% | ? | -4% | -95*
CCN(CC)c1ccc(/C=N/NC(=S)NCc2ccc(OC)cc2)cc1 | 3.7µM* | -5% | -23% | ? | ? | 16
O=C(Nc1ccccc1O)c1ccccc1O | ? | · | · | ? | -29% | -8
CN1CCN(CC(O)COc2ccc(Cl)cc2)CC1 (stereo not drawn) | 20% | -5% | -11% | 1% | -15% | 3
O=c1cc(-c2ccccc2)oc2cc(O)c(O)cc12 | · | -7% | i | · | · | ·
C[N+]1(C)C2CCC1CC(OC(=O)C(O)c1ccccc1)C2 (stereo not drawn) | · | -17% | i | · | · | ·
CCOc1cc2c3c(c1)C(C)=CC(C)(C)N3C(=O)C2=O | · | · | · | · | -23% | -63*
Cc1cc(C(=O)CSc2nc3ccccc3c(=O)n2C)c(C)n1Cc1ccc2c(c1)OCO2 | ? | · | · | ? | 1.6µM* | -11

High-throughput results (PubChem BioAssay)
